These results are taken from PubChem BioAssay (NCI).

SMILES strings stand for the structures. About 83,000 compounds went through this panel and 20% of them were active in at least one assay; those are over-represented in the sample as a whole.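 Assay: single dose, 48 h. Readout: percent growth (0 = no net growth; negative = cell death). Active: <10.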 A number with no mark means an inactive call. The source made the active and inactive calls.

Among the test systems are NCI-H23 lung; NCI-H226 lung; NCI-H322M lung; HOP-62 NSCLC; NCI-H460 lung; HOP-92 NSCLC; NCI-H522 lung; A549/ATCC NSCLC; 786-0 renal; COLO 205 colon; DU-145 prostate; K-562 leukemia; MALME-3M melanoma; MDA-MB-231 breast; RXF 393 renal; SF-268 CNS; SF-295 CNS; SF-539 CNS; UACC-257 melanoma.
What all share (test): NCI-60 one-dose screen, 48 h (100 = growth as untreated, 0 = no growth, -100 = all killed)
Holding throughout (details): 10 µM unless noted

With `O=C(O)c1ccccc1C(=O)Nc1ccc(Cl)cc1`, the growth in the test on NCI-H23 lung was 99.3%; in the test on NCI-H226 lung, 118%; in the test on NCI-H322M lung, 101%; in the test on HOP-62 NSCLC it was 107%; in the test on NCI-H460 lung it was 106%; in the test on HOP-92 NSCLC, 97.8%. Also, the growth is 91% in the test with NCI-H522 lung; 85% with A549/ATCC NSCLC; 94% in the test with 786-0 renal; 107% in the test with COLO 205 colon; 103% in the test on DU-145 prostate; 68.6% with K-562 leukemia. Further, the growth in the test on MALME-3M melanoma was 109%; in the test on MDA-MB-231 breast, 104%; in the test on RXF 393 renal it was 128%; in the test with SF-268 CNS, 94.5%; with SF-295 CNS it was 101%; in the test on SF-539 CNS it was 98.6%. Moreover, the growth in the test with UACC-257 melanoma is 78.3%.
Regarding `COc1ccc(C2=NC(=O)NC2c2ccc(OC)cc2)cc1` (configuration not stated), the growth is 68.3% in the test on NCI-H23 lung; 74% in the test on NCI-H226 lung; 132% in the test on NCI-H322M lung; 42.3% in the test with HOP-62 NSCLC; 72.9% in the test with NCI-H460 lung; 26% in the test with HOP-92 NSCLC. Further, the growth is 54% in the test on NCI-H522 lung; 82.8% in the test with A549/ATCC NSCLC; 38.6% with 786-0 renal; 58.7% with COLO 205 colon; 88.5% in the test with DU-145 prostate; 21.2% in the test with K-562 leukemia. Further, the growth in the test with MALME-3M melanoma is 75.5%; with MDA-MB-231 breast it was 73.9%; in the test on RXF 393 renal, 108%; with SF-268 CNS it was 73.3%; with SF-295 CNS, 79.7%; with SF-539 CNS, 62.4%. Also, in the test on UACC-257 melanoma, the growth is 105%.
`COc1cc2c(O)n(CCCn3ccnc3)c3c4cnc5cccc(c(=O)c3c2cc1OC)c54`: the growth is 38.8% in the test on NCI-H23 lung; 41.8% with NCI-H226 lung; 77.9% in the test with NCI-H322M lung; 13.1% with HOP-62 NSCLC; 6.78% (active) in the test with NCI-H460 lung; 28% in the test on HOP-92 NSCLC. Besides, the growth is 18.7% with NCI-H522 lung; 35.6% in the test with A549/ATCC NSCLC; 7.01% (active) with 786-0 renal; 33.1% with COLO 205 colon; 19.2% with DU-145 prostate; 11.6% in the test on K-562 leukemia. In addition, the growth in the test with MALME-3M melanoma is 67.1%; with MDA-MB-231 breast, 51.2%; with RXF 393 renal it was 39.5%; with SF-268 CNS, 36.4%; in the test on SF-295 CNS it was 21.4%; in the test with SF-539 CNS, 22.1%. In addition, the growth in the test on UACC-257 melanoma was 45.2%.
Take `C/C(=N\NC(N)=S)c1nc2ccc(Cl)cc2[nH]1`: the growth in the test on NCI-H23 lung is 75.4%; in the test with NCI-H226 lung it was 46.3%; with NCI-H322M lung, 70%; in the test on HOP-62 NSCLC, 43%; with NCI-H460 lung it was 15.3%; with HOP-92 NSCLC, 79.5%. In addition, the growth was 34% in the test on NCI-H522 lung; 34.4% in the test on A549/ATCC NSCLC; 31.2% with 786-0 renal; 45% in the test on COLO 205 colon; 34.1% in the test with DU-145 prostate; 39.5% with K-562 leukemia. Besides, the growth in the test with MALME-3M melanoma is 113%; with MDA-MB-231 breast, 63.2%; with RXF 393 renal it was 48.9%; with SF-268 CNS it was 33.2%; in the test on SF-295 CNS, 44.8%; with SF-539 CNS, 43%. Besides, in the test on UACC-257 melanoma, the growth was 68.8%.
Regarding `CN(C)c1ccc(-c2cc(-c3ccc(Nc4nc(Nc5ccccc5)nc(Nc5ccc(Cl)cc5)n4)cc3)nc(N)n2)cc1`, the growth is 48% in the test on NCI-H23 lung; 59% in the test on NCI-H226 lung; 66.3% with NCI-H322M lung; 33.1% in the test with HOP-62 NSCLC; 41.7% in the test on NCI-H460 lung; -3.41% (active) in the test with HOP-92 NSCLC. The growth was 55.6% in the test on NCI-H522 lung; 43.4% in the test with A549/ATCC NSCLC; 10.6% in the test on 786-0 renal; 58.1% with COLO 205 colon; 61.4% in the test with DU-145 prostate; 10.8% in the test with K-562 leukemia. In addition, the growth is 57% with MALME-3M melanoma; 41.8% in the test on MDA-MB-231 breast; 53.8% in the test on RXF 393 renal; 50.8% with SF-268 CNS; 36.5% with SF-295 CNS; 60.8% in the test with SF-539 CNS. For the same compound, the growth in the test on UACC-257 melanoma was 55.3%.
In the case of `O=c1[nH]c(=O)n(C2CC(O)C(CO)O2)cc1CO` (configuration not stated), the growth in the test on NCI-H23 lung was 41.6%; in the test with NCI-H226 lung, 98.2%; in the test with NCI-H322M lung, 102%; with HOP-62 NSCLC it was 32.8%; in the test with NCI-H460 lung, 65.9%; in the test with HOP-92 NSCLC, 105%. Moreover, the growth in the test on NCI-H522 lung is 101%; in the test with A549/ATCC NSCLC, 86.5%; in the test with 786-0 renal, -18.5% (active); with COLO 205 colon it was 120%; in the test on DU-145 prostate, 111%; with K-562 leukemia, 82.3%. Besides, the growth was 90.1% with MALME-3M melanoma; 102% with MDA-MB-231 breast; 99.5% with RXF 393 renal; 99.8% in the test on SF-268 CNS; 110% with SF-295 CNS; 95.7% with SF-539 CNS. Also, the growth with UACC-257 melanoma is 103%.
Consider `CCCCCCCCCCCCCCCCCC1=NCCN1C(=O)OCCO`, for which the growth in the test on NCI-H23 lung was 76.9%; in the test on NCI-H226 lung, 78.5%; in the test with NCI-H322M lung it was 51.1%; in the test on HOP-62 NSCLC it was 52.6%; in the test on NCI-H460 lung, 7.14% (active); in the test with HOP-92 NSCLC, 56.5%. The growth with NCI-H522 lung is 11.1%; in the test with A549/ATCC NSCLC it was -72.4% (active); in the test with 786-0 renal, 87.2%; with COLO 205 colon, -72.9% (active); in the test on DU-145 prostate, -3.11% (active); with K-562 leukemia it was 1.39% (active). Besides, the growth is 94% with MALME-3M melanoma; -25.6% (active) in the test on MDA-MB-231 breast; 49.8% in the test with RXF 393 renal; 31.4% in the test with SF-268 CNS; 23.3% in the test on SF-295 CNS; -25.7% (active) in the test on SF-539 CNS. Also, the growth in the test with UACC-257 melanoma was 62.9%.
In the case of `O=C(/C=C/c1ccccc1)c1ccc2ccccc2c1`, the growth is 92.1% with NCI-H23 lung; 98.5% in the test on NCI-H226 lung; 99.8% in the test with NCI-H322M lung; 96.5% with HOP-62 NSCLC; 110% in the test with NCI-H460 lung; 94.6% with HOP-92 NSCLC. Besides, the growth is -3.88% (active) with NCI-H522 lung; 96.3% with A549/ATCC NSCLC; 90.8% with 786-0 renal; 38.3% with COLO 205 colon; 105% with DU-145 prostate; 56.9% in the test with K-562 leukemia. The growth in the test on MALME-3M melanoma was 95.9%; in the test on MDA-MB-231 breast, 94.3%; in the test on RXF 393 renal, 96.5%; with SF-268 CNS, 94.8%; in the test with SF-295 CNS, 107%; in the test with SF-539 CNS it was 99.2%. Moreover, in the test on UACC-257 melanoma, the growth was 87.9%.
